Screening results as filed in PubChem BioAssay.
A selection: hits, their analogues and other compounds. The true share with any hit is near 12%.
Sfp inh = inhibitors of Bacillus subtilis Sfp phosphopantetheinyl transferase. Potency, µM, for the others: largest response in the series, negative = inhibition, hits mostly inhibitors. 3.5% of 310,000 active. AID 1490. Q9F4F7. Biochemical Sfp PPTase activity, qHTS;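 note: the enzyme is Sfp with the accession as filed and its product quenches rhodamine fluorescence; 0% = enzyme reaction without inhibitor and -100% = no enzyme wells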
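Compounds were incubated with enzyme (final 15 nM) for 15 min at room temperature before substrate addition started the reaction. Fluorescence at 525 nm excitation, 598 nm emission was recorded immediately and after 30 minutes.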
BAZ2B block = blocks human BAZ2B; AID 504333; Potency, µM (highest dose often 114 µM), without a hit: at the top dose activity change, negative = inhibition, hits mostly inhibitors; 4.4% of 360,000 active; AlphaScreen BAZ2B-H3K14Ac peptide displacement; note: % is set by controls: 0 for no effect and ±100 for the full control effect; nearly all actives have a fitted effect of over 60% in size
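Inhibition is scored as reduced AlphaScreen emission. The BAZ2B/b-H3(5-23)K14Ac complex (50 nM each) in PBS pH 7.4, 0.01% Tween-20 meets compound (up to 110 uM) for 30 min at RT before bead addition.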
HP1b chromo inh = blocks HP1-beta chromodomain binding to methylated histone tails; AlphaScreen HP1-beta / biotin-H3K9me3 peptide binding; 0.56% of 390,000 active; Potency, µM (highest dose often 114 µM), for inactives: at the highest dose activity change, negative = inhibition, hits mostly inhibitors; AID 540317; P83916; note: nearly all actives have a fitted effect of over 70% in size
Target sequence (P83916 whole entry, looked up): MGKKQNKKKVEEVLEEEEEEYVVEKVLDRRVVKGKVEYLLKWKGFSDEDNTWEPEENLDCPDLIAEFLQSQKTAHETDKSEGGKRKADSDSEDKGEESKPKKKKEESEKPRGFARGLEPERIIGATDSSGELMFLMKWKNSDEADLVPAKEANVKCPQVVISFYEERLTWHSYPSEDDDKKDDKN
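AlphaScreen: HP1-beta (50 nM) preformed 30 min with biotin-H3(1-18)K9me3 peptide (50 nM) in PBS pH 7.4, 0.01% Tween-20. Compound added for 30 min at RT, then streptavidin donor/nickel chelate acceptor beads (10 ug/mL) for 30 min.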
G9a inh = inhibitors of human histone lysine methyltransferase G9a. Q96KQ7. G9a H3K9 monomethylation, AlphaScreen, 2 h. Potency, µM (series often up to 102 µM), for inactives: at the highest dose activity, negative = inhibition, actives largely listed as inhibitors. 8.8% of 350,000 active. AID 504332; note: % is set by controls: 0 for no effect and ±100 for the full control effect; nearly all actives have a fitted effect of over 75% in size
Target sequence (Q96KQ7 913-1193 limits assumed): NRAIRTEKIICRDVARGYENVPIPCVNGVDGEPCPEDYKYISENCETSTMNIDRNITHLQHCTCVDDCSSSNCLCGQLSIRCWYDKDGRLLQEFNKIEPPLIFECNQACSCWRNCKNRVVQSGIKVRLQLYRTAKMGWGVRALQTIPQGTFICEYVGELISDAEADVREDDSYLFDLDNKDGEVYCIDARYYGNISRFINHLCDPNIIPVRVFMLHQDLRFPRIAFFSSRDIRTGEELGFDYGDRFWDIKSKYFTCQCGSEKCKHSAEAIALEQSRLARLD
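Readings reflect AlphaScreen signal from monomethyl-H3K9 antibody detection. HMT at 20 nM; substrate b-H3K9 500 nM; cofactor SAM 20 uM; 2 h RT reaction; compounds tested as titrations in qHTS with 15 min preincubation.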
JMJD2A Tudor = inhibitors of human JMJD2A Tudor domain | AID 504339 | AlphaScreen JMJD2A-Tudor / H3K4me3 peptide binding | Potency, µM (highest dose often 114 µM), for the others: at the highest dose activity change, negative = inhibition, actives largely listed as inhibitors | O75164 | 4.4% of 390,000 active; note: % is set by controls: 0 for no effect and ±100 for the full control effect; nearly all actives have a fitted effect of over 50% in size
* = called active by the depositor; ? = inconclusive; nt = not tested or not shown; ! = not confirmed by another sample; [ ] = another dose, or the depositor's remark. Calls come from the whole dose curve; as a rule, active = well fitted curve in the direction sought with a large enough effect; inconclusive = small, poorly fitted or top-dose-only effect, or another doubt; inactive = no such curve, though single readings can be large; an effect the other way counts as inactive or inconclusive. Potency is the fitted concentration of half-maximal effect.

SMILES	Sfp inh	BAZ2B block	HP1b chromo inh	G9a inh	JMJD2A Tudor
O=C(Oc1cc(-c2ccccc2)no1)c1cccc(C(F)(F)F)c1	-10%	?	25%	-15%[59 µM]	?
c1ccc(CN2CCN(CCOCCOc3ccc4c(c3)CCC4)CC2)cc1	8%	?	?	nt	0.79µM*
CCCCN(C)Cc1cc(=O)oc2cc3c(cc12)CCCC3	-6%	35%	86%	112%	40%
C=CCNC(=S)NNC(=O)c1ccc(OCC)cc1	10%	3%	44%	11%[59 µM]	-9%
CCn1c(SCC(=O)Nc2ccc3c(c2)OCCO3)nnc1-c1ccco1	10%	3%	-1%	-40%[12.7 µM]	-17%
COc1ccc(-n2c(O)c(C=Nc3ccccc3)c3ccccc3c2=O)cc1OC	-1%	-2%	21%	2%	-10%
CC(C)Sc1nc(N)c2c3c(sc2n1)CN(C)CC3	5%	6%	32%	3.2µM*	-17%
COC(=O)c1cc2oc(C)cc2n1CC(=O)N(C)c1ccccc1	?	-2%	4%	?	?
CCCC1(C(=O)O)NC(c2ccccc2O)C2C(=O)N(Cc3ccccc3)C(=O)C21 (stereo not drawn)	?	?	60%	?	-14%
C=CCNC(=O)c1ccccc1NC(=O)c1ccccc1SC	20µM*	3%	31%	nt	-8%
CC1=C(C)CS(=O)N(c2ccc(S(N)(=O)=O)cc2)C1 (stereo not drawn)	25µM*	1%	61%	?	2%
O=[N+]([O-])c1ccc2nc(-c3ccncc3)[nH]c2c1	6%	-1%	51%	?	-6%
Fc1ccc(NCc2cccnc2)cc1	-7%	-3%	30%	?	-14%[57.1 µM]
O=C(NC1CCCC1)C1c2ccccc2C(=O)N1C1CCCCC1 (stereo not drawn)	14%	-1%	21%	7%[59 µM]	-6%
O=C(NC(=S)NCCCN1CCOCC1)c1ccc([N+](=O)[O-])cc1	-13%	-8%	15%	?	?
COc1ccc(/C=N/Nc2nc(C)cc(=O)[nH]2)cc1OC	5%	-25%	33%	?	25µM*
O=C(O)CSc1nnc2n(-c3ccccc3)c(=O)c3ccccc3n12	10%	-7%	5%	7%	1%
O=C(N/N=C\c1ccc(Br)o1)C1COc2ccccc2O1 (stereo not drawn)	-1%	50µM*	?	?	40µM*
COc1ccc(Cl)cc1NC(=S)NCCN1CCOCC1	-8%	-11%	21%	nt	-16%
Cc1ccc(NC(=S)NN2CCN(C)CC2)cc1	14%	13%	15%	28%[59 µM]	-22%
Cc1oc2c(cc(NS(=O)(=O)c3ccc(C(C)C)cc3)c3ccccc32)c1C(=O)O	-8%	50µM*!	-14%	50µM*!	?
C=CCOC(=O)C(=O)/C=C/c1csc2ccccc12	40µM*	?	-26%	?	?
c1ccc(C2=Nn3c(nnc3-c3n[nH]c4c3CCC4)SC2)cc1	-9%	-27%	56%	?	?
O=C(O)/C=C/C(=O)NNC(=O)c1ccc(Br)cc1	-11%	-2%	32%	25µM*	-7%
CCCNS(=O)(=O)c1ccc(-n2cnnn2)c(OC)c1	10%	-3%	46%	3%	-9%
SMILES	Sfp inh	BAZ2B block	HP1b chromo inh	G9a inh	JMJD2A Tudor
CCOC(=O)c1nn(-c2ccccc2)c(C(=O)OCC)c1N	16%	-1%	27%	-24%[12.7 µM]	-7%
Brc1ccc(-c2ccc(C3Nc4cccc5cccc(c45)N3)o2)cc1	nt	-31%	nt	-25%[0.501 µM]	nt
CCOC(=O)c1sc2nc(CC(=O)OC)nc(NCc3ccco3)c2c1C	-15%	?	-19%	-5%[12.7 µM]	?
CCC(=O)Nc1ccc(C(=O)CN2CCC(C)CC2)cc1	-15%	-7%	nt	10µM*	nt
C=CC[C@H](CC(=O)N(CCO)Cc1ccccc1)C(=O)N[C@@H](COC(=O)[C@@H](CC=C)CC(=O)OC(C)(C)C)Cc1c[nH]c2ccccc12	nt	nt	15%	nt	-34%
O=C1NCCO1	nt	-4%	-4%	-2%[59 µM]	-26%
CCN1CCn2c3c(c4cc(Cl)ccc42)CCCC31 (stereo not drawn)	?	35µM*	4%	?	-26%[11.4 µM]
CC(=NCCc1c(C)[nH]c2ccc(C)cc12)C1=C(O)CC(c2ccccc2)CC1=O (stereo not drawn)	1%	-39%	-15%	?	?
